# FEN1 inh-1 – human FEN1 inhibition; P39748; Recombinant FEN1 flap cleavage, fluorescence, 15 min; Potency, µM (highest dose often 114 µM), for inactives: top-dose activity change, negative = inhibition, hits mostly inhibitors; 0.35% of 390,000 active; AID 588795; also: % is scaled to controls: 0 for no effect and ±100 for the full control effect; nearly all actives have a fitted effect of over 65% in size
#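 Compounds are tested as a concentration series against 10 nM FEN1; after a 15 min room-temperature preincubation, 50 nM substrate starts cleavage, with plate reads at 0 and 15 min. Normalized responses are fitted by a Hill equation.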
# POLH inh – inhibitors of human DNA polymerase eta | Q9Y253 | recombinant Pol eta, fluorescent DNA replication assay | Potency, µM (series often up to 114 µM), for the others: top-dose activity change, negative = inhibition, hits mostly inhibitors | 1.2% of 390,000 active | AID 588591; also: % is scaled to controls: 0 for no effect and ±100 for the full control effect
# Target sequence (Q9Y253 whole entry, looked up): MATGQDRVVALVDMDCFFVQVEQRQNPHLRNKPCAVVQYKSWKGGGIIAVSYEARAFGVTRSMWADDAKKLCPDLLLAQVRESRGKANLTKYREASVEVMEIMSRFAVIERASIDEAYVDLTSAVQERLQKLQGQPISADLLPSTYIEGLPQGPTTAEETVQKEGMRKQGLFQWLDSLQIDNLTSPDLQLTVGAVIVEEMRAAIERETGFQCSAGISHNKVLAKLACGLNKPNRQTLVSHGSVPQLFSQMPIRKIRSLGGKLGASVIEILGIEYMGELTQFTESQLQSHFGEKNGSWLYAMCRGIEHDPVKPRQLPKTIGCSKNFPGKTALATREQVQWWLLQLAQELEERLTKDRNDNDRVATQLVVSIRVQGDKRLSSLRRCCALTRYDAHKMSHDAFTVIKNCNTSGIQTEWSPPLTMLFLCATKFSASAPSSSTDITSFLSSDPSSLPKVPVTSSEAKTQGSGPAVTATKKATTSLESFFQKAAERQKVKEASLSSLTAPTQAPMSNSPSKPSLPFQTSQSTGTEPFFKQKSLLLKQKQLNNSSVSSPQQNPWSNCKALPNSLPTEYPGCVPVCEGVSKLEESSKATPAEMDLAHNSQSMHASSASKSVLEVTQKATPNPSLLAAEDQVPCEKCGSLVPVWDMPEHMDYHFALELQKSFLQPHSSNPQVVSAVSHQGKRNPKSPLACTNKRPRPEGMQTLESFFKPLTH
#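 Pol eta (10 nM) was preincubated with compounds for 15 min at room temperature, after which fluorescent replication substrate (50 nM final) was added to start the reaction. Fluorescence was read kinetically at 0 and 10 min.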
# Pol iota inh – blocks human DNA polymerase iota activity; Potency, µM (highest dose often 115 µM), for the others: at the top dose activity, negative = inhibition, actives largely listed as inhibitors; Q9UNA4; 1% of 390,000 active; Pol iota fluorescent replication assay, 10 min
#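 Fluorescent replication assay read twice, at 0 min and 10 min after adding 50 nM (final) substrate. Enzyme (10 nM) and compounds were first incubated 15 min at room temperature; enzyme-free buffer wells were negative controls.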
# POLK inh – DNA polymerase kappa (human) inhibition; 0.53% of 400,000 active; Potency, µM (doses to about 107 µM), without a hit: at the highest dose activity, negative = inhibition, actives largely listed as inhibitors; purified Pol kappa, fluorescent DNA synthesis assay, 10 min; AID 588579; Q9UBT6; also: % is scaled to controls: 0 for no effect and ±100 for the full control effect
#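 Inhibition of 10 nM Pol kappa is measured by a fluorescent read-out at 0 and 10 min following addition of 50 nM substrate (final), with a 15-min room-temperature compound preincubation.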
# POLB inh – DNA polymerase beta (human) inhibition; Potency, µM (highest dose often 114 µM), without a hit: at the highest dose activity change, negative = inhibition, actives largely listed as inhibitors; 1.3% of 340,000 active; Pol beta primer extension/strand displacement, fluorescence kinetic; also: % is scaled to controls: 0 for no effect and ±100 for the full control effect
#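 Curves were derived by four-parameter Hill fits of normalized qHTS data. The kinetic fluorescent primer-extension read was taken at 0 and 10 min after 50 nM substrate, following a 15 min room-temperature preincubation of 10 nM enzyme with compounds.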
# Tb PGK inh – inhibitors of T. brucei phosphoglycerate kinase; P07378; PGK/GAPDH coupled, Kinase-Glo luminescence, 60 min; Potency, µM (highest dose often 57.5 µM), for the others: at the highest dose activity change, negative = inhibition, usual class: inhibitors; 0.043% of 380,000 active; AID 602233; also: % is scaled to controls: 0 for no effect and ±100 for the full control effect; nearly all actives have a fitted effect of over 60% in size
#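 Luminescent ATP detection (Kinase-Glo Plus) follows a 60-minute room-temperature incubation, with wells lacking PGK as controls. Buffer: 100 mM TEA (pH 7.6), 5 mM MgCl2, 0.01% Tween-20. Coupling enzyme GAPDH (100 nM final) supplies unstable 1,3-BPG in-well.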
# FEN1 inh-2 – confirmation of human FEN1 inhibitors; shares compounds with FEN1 inh-1; FEN1 flap cleavage, TAMRA/BHQ2 fluorogenic DNA substrate; Potency, µM, actives largely listed as inhibitors; 79% of 880 active; AID 720498; also: nearly all actives have a fitted effect of over 60% in size
# * marks the source's active call; other numbers are inactive results; i = inactive; ? = inconclusive; / = no result given; [ ] = remark or other dose. The list is not random: actives were taken first. Their share in the collection is about 2.4%. Calls follow the shape of the dose curve; as a rule, active = well fitted curve in the direction sought with a large enough effect; inconclusive = small, poorly fitted or top-dose-only effect, or another doubt; inactive = no such curve, though single readings can be large; an effect the other way counts as inactive or inconclusive. Potency is read from the fitted curve at half-maximal effect.
SMILES,FEN1 inh-1,POLH inh,Pol iota inh,POLK inh,POLB inh,Tb PGK inh,FEN1 inh-2
c1ccc2c(NCCc3c[nH]c4ccccc34)c3ccccc3nc2c1,?,?,?,-3%,13µM*,i,21*
COc1ccc(/C=C\c2nc(O)c([N+](=O)[O-])c(=O)[nH]2)cc1O,-19%,-14%,12%,-8%,23%,-5%,/
O=C1c2sccc2-c2cccc3cccc1c23,/,-21%,/,/,/,-4%,/
COc1cc(NC(=O)CSc2nc(-c3ccc(C)cc3)nc3c2Cc2ccccc2O3)cc(OC)c1,3%,-17%,64%,4%,31%,i,/
COc1cc(/C=N/Nc2ccccc2[N+](=O)[O-])cc(OC)c1O,2%,-10%,60%,5%,2%,2%,/
COc1cc(/C=C(\C#N)C(=O)Nc2cc(C(F)(F)F)ccc2Cl)ccc1OCC(=O)Nc1cccc(C(F)(F)F)c1,-15%,-9%,-5%,?,-1%,-5%,/
CCCCOC(=O)C1=C(C)N(C)C(=O)NC1c1cc2c(cc1Br)OCO2 (stereo unspecified),/,-13%,/,/,/,i,/
CCOC(=O)c1cc2c(=Cc3ccc(N(C)C)cc3)c3ccccc3n2[n+]1C,22µM*,?,40µM*,-20%,/,i,34*
CN1CCc2c(sc(/N=C/c3c[nH]c4ccccc34)c2C(N)=O)C1,?,4%,60%,-19%,-26%,-1%,76*
Cc1cccc2cc(/C=N/Nc3ccc(C(=O)O)cc3)c(Cl)nc12,?,?,5%,-9%,?,-14%,/
O=C(O)Cc1sc(Nc2cccc3ccccc23)nc1-c1ccccc1,-15%,2%,-1%,-6%,/,-7%,/
O=c1c2c(-c3ccccc3)csc2nc2c3ccccc3c(NCCN3CCOCC3)nn12,40µM*,-12%,-26%,-21%,?,-1%,21*
CCCCn1c(N)c(N(CCC(C)C)C(=O)COC(=O)c2ccc([N+](=O)[O-])s2)c(=O)[nH]c1=O,-17%,?,79µM*,-15%,/,4%,7.6*
Cc1cc2nc(N=C(N)N)nc(C)c2cc1C,18µM*,-1%,-25%,5%,-2%,/,67*
COc1ccccc1C1NC(c2ccc3c(c2)OCO3)=CC(c2cc(Br)ccc2O)N1 (stereo unspecified),-1%,/,?,-5%,/,/,/
COc1cc(/C=C2/SC(=S)N(Cc3ccccc3)C2=O)ccc1O,?,?,40µM*,?,10µM*,-15%,85*
O=C(Cn1c(=O)n(Cc2nc(-c3ccccc3)no2)c(=O)c2cc3c(cc21)OCO3)Nc1ccc(Cl)cc1,15%,-13%,-19%,-6%,13%,i,/
COc1cccc(-c2nc(N3CCN(C)CC3)c3ccccc3n2)c1O,50µM*,-10%,?,-28%,-12%,-2%,38*
Cc1c(Cl)cccc1N=Cc1ccc([N+](=O)[O-])s1,14µM*,89µM*,35µM*,-17%,?,-16%,13*
Cc1[nH]c2ccccc2c1C(=O)C(C)OC(=O)c1ccc([N+](=O)[O-])o1 (stereo unspecified),?,-26%,6%,-15%,-24%,-2%,19*
O=[N+]([O-])c1ccc(/C=N/Nc2nc(N3CCCCCC3)nc(N3CCCCCC3)n2)o1,35µM*,-18%,-10%,-10%,?,-6%,38*
O=C(CSC1=NC(=O)C(c2ccccc2)C(=O)N1)Nc1ccccc1Cl (stereo unspecified),-2%,-6%,-12%,-15%,0%,-4%,/
CCOC(=O)c1c(NC(=O)C2CCCO2)sc(C(=O)OC(C)(C)C)c1C (stereo unspecified),0%,-4%,8%,-6%,13%,i,/
COCCCNC(=O)C1CCN(c2ncnc3c2nc2n3CCCCC2)CC1,-12%,-10%,-6%,-15%,36%,-1%,/
CCOC(=O)C1CCN(C(=O)COC(=O)c2ccc([N+](=O)[O-])o2)CC1,?,79µM*,50µM*,-4%,/,-2%,11*
SMILES,FEN1 inh-1,POLH inh,Pol iota inh,POLK inh,POLB inh,Tb PGK inh,FEN1 inh-2
C/C(=N/NC(=O)c1ccco1)c1cccc(NC(=O)c2ccc(C)s2)c1,-7%,-11%,19%,89µM*,3%,i,?
COc1ccc(OCCCCn2c(C3CC(=O)N(c4cccc(Cl)c4)C3)nc3ccccc32)cc1 (stereo unspecified),-11%,-9%,23%,-4%,7%,-2%,/
COc1ccccc1-[n+]1c(C)cc(/C=C2\Sc3ccccc3N2C)cc1C,?,?,-12%,?,?,-9%,38*
O=C(/C=C/c1ccco1)NC(=S)Nc1cccc(-c2nc3ccccc3o2)c1,-14%,32µM*,?,79µM*,28µM*,2%,?
CCN1/C(=C/c2ccc3cc(C)ccc3[n+]2CC)Sc2ccccc21,?,?,?,-34%,?,-13%,19*
CN(CCO)c1nc(-c2cccs2)nc2ccccc12,?,/,?,-10%,/,/,/
Cc1ccc2nc(N=C(N)N)nc(C)c2c1,50µM*,-6%,48%,10%,-9%,-5%,34*
CN(N=O)c1ccc2c(c1)Cc1ccccc1-2,13%,/,21%,6%,/,/,/
Cc1ccc(-c2noc(-c3ccc(NC4CCCC4)c([N+](=O)[O-])c3)n2)cc1,10%,-3%,11%,-31%,-17%,-10%,/
CCOC(=O)C1=C(O)C(=O)C(C(=O)OCC)C1 (stereo unspecified),4.5µM*,-16%,12%,0%,/,-4%,8.5*
Cc1cc2c(=Cc3ccc(N(C)C)cc3)c3ccccc3n2[n+]1C,14µM*,?,79µM*,?,/,-13%,27*
COc1ccc(S(=O)(=O)N2CCOCC2)cc1NC(=O)COC(=O)c1ccc([N+](=O)[O-])s1,-20%,?,89µM*,-24%,/,-5%,6.7*
CC[n+]1c(/C=C/C=C/N(C(C)=O)c2ccccc2)sc2cc(OC)ccc21,50µM*,?,?,35µM*,16µM*,-13%,43*
COc1ccc(/C=C2\C=Cc3ccccc32)cc1OC,-20%,/,-8%,-24%,/,/,/
O=C(CCCCCCCC(=O)c1ccccc1)c1ccccc1,-17%,-14%,?,-5%,27%,-8%,/
CN1CCN(c2ncc3nc(-c4ccc(Cl)cc4)c(=O)n(CCC#N)c3n2)CC1,/,/,/,-9%[60.1 µM],/,/,/
CC(=O)c1ccc(C2CC34CNS(=O)(=O)C3CC2O4)cc1 (stereo unspecified),-24%,/,-9%,-8%,/,/,/

# Screening results (PubChem)
